# Measurements reported in PubChem BioAssay (EPA / NIEHS).
# Calls of active or inactive are those of the source. The calls were made as follows: active = hit-call score of the fitted dose curve at least 0.9, where 1 is the maximum; inactive = score below 0.9.
# Read-out: Transforming Growth Factor (TGFA), TGFA (gene 7039)
# Experiment: LTEA_HepaRG_TGFA: Life Technologies and Expression Analysis (LTEA) Assay for Transforming Growth Factor (TGFA) using HepaRG (AID 2283532)
# Conditions: mRNA level, 48 h; actives raise or lower the signal
# Method: LTEA_HepaRG is a cell based, multiplexed-readout assay that uses HepaRG, a human liver cell line, with measurements taken at 48 hours after chemical dosing on a 96-well plate.LTEA_HepaRG_TGFA is one of 102 assay component(s) measured in the LTEA HepaRG cell culture assay. It is a marker of Cell proliferation, survival, death.Data from the assay component LTEA_HepaRG_TGFA was analyzed into 1 endpoint. This assay endpoint, LTEA_HepaRG_TGFA, was analyzed with bidirectional fitting relative to DMSO as the negative control and baseline of activity. Using a type of inducible reporter, measures of mRNA induction for gain or loss-of-signal activity can be used to understand regulation of transcription factor activity. To generalize the intended target to other relatable targets, this assay endpoint is annotated to the growth factor intended target family, where the subfamily is EGF-like domain.
# A total of 1060 chemcials from the ToxCast library were tested in eight-point concentration-response experiments. Cell culture and cytotoxicity assays were conducted at Thermo Fisher Scientific's Custom Services facility (Madison, WI). A single lot of human HepaRG cells (Thermo Fisher Scientific, Frederick, MD) was used for the cell culture experiments. 96-well format collagen type I coated plates of human HepaRG cells were prepared using established methods. Briefly, cryopreserved HepaRG cells were thawed, plated at a density of approximately 100,000 cells/well in HepaRG Thaw, Plate, and General Purpose media (HPRG770, Thermo Fisher Scientific), and incubated for 48 hours. 0.5% DMSO was selected as vehicle control to balance the requisite need of DMSO in HepaRG cultures to maintain differentiation (for example, baseline metabolism, proportions of hepatocytes vs. cholangiocytes), while enabling further hepatic receptor pathway activation (for example, PXR and CAR) in response to chemical exposure. 48 hours after plating, the culture medium was replaced with HepaRG Serum-Free Incudtion Media. Cells were exposed to each test chemical in duplicate and maintained in CO2 incubators for another 48 hours. Chemical plates were thawed to room temperature and 200x concentrations of treatment groups were prepared. 8-point conentration-reponse curves were made with the highest exposure at 100 uM, followed by half-log dilutions, all in 0.5% DMSO. Each test plate contained variouse controls, induction positive controls (1mM phenobarbital), cytotoxicity positive controls ([…] aflatoxin B1), vehicle controls (0.5% DMSO), and total lysis controls (0.5% DMSO). Cell morphology images were taken using an Essen IncuCyte FLR automated microscope, with six 96-well plates imaged in about 24 minutes. Images were captured and exported and JPEG files. Spent culture media was transfered to black-well plates for the LDH assay, and remaining media was sorted at -80 C for later use. Cells were treated with RLT buffer and frozen until shipped for gene expression analysis. Total RNA was isolated from the cell suspension in 75 uL of Buffer RLT (Qiagen, Germantown, MD 20874) by Quintiles/Expression Analysis (Durham, NC) using a custom isolation procedure. Total RNA from each plate well was transferred to a preamplification plate. Fluidigm's 96.96 Dynamic ArrayTM (Fluidigm, Amsterdam, the Netherlands) technology was used for gene expression analyses by quantitative reverse transcription polymerase chain reaction (qRT-PCR, performed by Quintiles/Expression Analysis, Durham, NC)89. Standard TaqManTM Assays (Applied Biosystems/ThermoFisher Scientific, Foster City, CA) were used to assess the expression of 93 genes selected based on their selectivity and sensitivity to important hepatic receptors known to be modulated by environmental chemicals; importance in human hepatocyte functionality; and hepatotoxicity. […]
Structure (SMILES),outcome,AC50
CCCSP(=O)(OCC)Oc1ccc(Br)cc1Cl (stereo not given),inactive,–
CCOP(=O)(OCC)Oc1cc(C)nc(C(C)C)n1,inactive,–
COc1cccc(C(=O)NN(C(=O)c2cc(C)cc(C)c2)C(C)(C)C)c1C,inactive,–
CN(C)NC(=O)CCC(=O)O,inactive,–
CCOP(=S)(OCC)OC(Cl)C(Cl)(Cl)Cl (stereo not given),inactive,–
CCC(CC)Nc1c([N+](=O)[O-])cc(C)c(C)c1[N+](=O)[O-],inactive,–
CCC(=O)Nc1ccc(Cl)c(Cl)c1,inactive,–
Nc1c(Cl)cc([N+](=O)[O-])cc1Cl,inactive,–
CCCSP(=O)(OCC)SCCC,inactive,–
CSC1=N[C@@](C)(c2ccccc2)C(=O)N1Nc1ccccc1,–,29.7 µM (active)
Nc1nc(N)nc(NC2CC2)n1,inactive,–
N#CSCSC#N,inactive,–
CNC(=O)ON=C(C)SC,inactive,–
CCOP(=O)(SC(C)CC)N1CCSC1=O (stereo not given),inactive,–
CCCOCC(=Nc1ccc(Cl)cc1C(F)(F)F)n1ccnc1,–,92.4 µM (active)
CCCCOC(=O)c1ccccc1C(=O)O,inactive,–
S=C1NCCN1,inactive,–
C[Si](Cn1cncn1)(c1ccc(F)cc1)c1ccc(F)cc1,–,65.1 µM (active)
CC(C)=CC1C(C(=O)OCN2C(=O)C3=C(CCCC3)C2=O)C1(C)C (stereo not given),inactive,–
COP(=O)(OC)OC(Br)C(Cl)(Cl)Br (stereo not given),inactive,–

Structure (SMILES),outcome,AC50
CN1COCN(Cc2cnc(Cl)s2)C1=N[N+](=O)[O-],inactive,–
CCOP(=S)(OCC)Oc1cc(C)nc(C(C)C)n1,inactive,–
C=C(C)[C@H]1Cc2c(ccc3c2O[C@@H]2COc4cc(OC)c(OC)cc4[C@@H]2C3=O)O1,–,7.78 µM (active)
CCCCSP(=O)(SCCCC)SCCCC,inactive,–
CCOC(=O)CC(SP(=O)(OC)OC)C(=O)OCC (stereo not given),inactive,–
CNC(=O)Oc1cccc2c1OC(C)(C)O2,inactive,–
CCOP(=S)(OCC)SCCSCC,inactive,–
CCc1cccc(C)c1N(C(=O)CCl)C(C)COC (stereo not given),inactive,–
CCOP(=S)(OCC)Oc1ccc2c(C)c(Cl)c(=O)oc2c1,inactive,–
Cc1ccn2nc(S(=O)(=O)Nc3c(F)cccc3F)nc2n1,inactive,–
CCc1cnc(C2=NC(C)(C(C)C)C(=O)N2)c(C(=O)O)c1 (stereo not given),inactive,–
C#CC(C)(C)NC(=O)c1cc(Cl)cc(Cl)c1,inactive,–
COP(=O)(OC)C(O)C(Cl)(Cl)Cl (stereo not given),inactive,–
O=C(O)c1cc(Oc2ccc(C(F)(F)F)cc2Cl)ccc1[N+](=O)[O-],inactive,–
CCc1cccc(CC)c1N(COC)C(=O)CCl,inactive,–
CCOP(=S)(Oc1cnc(C(C)(C)C)nc1)OC(C)C (stereo not given),inactive,–
CCC(=NOC/C=C/Cl)C1=C(O)CC(C2CCOCC2)CC1=O (stereo not given),inactive,–
CN(C)[C@@H]1C(=O)C(C(N)=O)=C(O)[C@@]2(O)C(=O)C3=C(O)c4c(O)cccc4[C@@](C)(O)[C@H]3[C@H](O)[C@@H]12,inactive,–
CCCCN(CC)c1c([N+](=O)[O-])cc(C(F)(F)F)cc1[N+](=O)[O-],inactive,–
COP(=O)(NC(C)=O)SC (stereo not given),inactive,–
